# Assay outcomes from PubChem.
# HCV inhibitor – qHTS Assay for Inhibitors of Hepatitis C Virus (HCV); Potency, µM (titrated, usually from 41.8 µM), without a hit: top-dose activity change, negative = inhibition, usual class: inhibitors; Huh7.5.1 HCVcc-Cre infection, luciferase reporter, 44 h; 340,000 tested, 3.4% active
#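 Seed cells (1,000/well) for 4 h; treat with compound and infect with HCVcc-Cre, moi about 0.5. Incubate 44 h, then detect luciferase activity.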
# AmpC no deterg – qHTS Inhibitors of AmpC Beta-Lactamase (assay without detergent). AID 485341, 2010. P00811. Potency, µM (top dose mostly 57.1 µM), for inactives: at the highest dose activity change, negative = inhibition, usual class: inhibitors. 330,000 tested, 0.52% active. AmpC nitrocefin hydrolysis, absorbance 480 nm, 0.0001% Triton;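 also: plate controls were no compound for no effect and no enzyme for full effect; nearly all actives have a fitted effect of over 20% in size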
# Target sequence (P00811 whole entry, looked up): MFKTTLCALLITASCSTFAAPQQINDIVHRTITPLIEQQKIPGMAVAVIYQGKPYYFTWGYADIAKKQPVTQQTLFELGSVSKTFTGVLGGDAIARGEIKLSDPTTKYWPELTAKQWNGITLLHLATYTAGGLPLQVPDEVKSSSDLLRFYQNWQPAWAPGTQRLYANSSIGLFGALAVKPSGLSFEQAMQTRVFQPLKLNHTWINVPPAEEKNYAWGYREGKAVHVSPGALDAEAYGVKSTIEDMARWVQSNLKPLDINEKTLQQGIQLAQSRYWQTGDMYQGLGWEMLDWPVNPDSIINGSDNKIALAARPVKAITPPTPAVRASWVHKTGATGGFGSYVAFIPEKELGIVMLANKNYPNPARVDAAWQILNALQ
#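 AmpC (5.3 nM in the dispensed reagent) in 20 mM phosphate pH 7.0 with 0.01% (detergent screen) or 0.0001% Triton X-100 was preincubated with compounds for 15 min at room temperature. Nitrocefin was then added from an 800 uM solution, and hydrolysis was followed at 480 nm.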
# AmpC detergent – qHTS Inhibitors of AmpC Beta-Lactamase (assay with detergent) | 370,000 tested, 0.041% active | AmpC hydrolysis of nitrocefin, absorbance 480 nm, 0.01% Triton | P00811 | Potency, µM (highest dose often 114 µM), for the others: at the top dose activity change, negative = inhibition, hits mostly inhibitors;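 also: 0% = no-compound wells and -100% = no-enzyme wells; nearly all actives have a fitted effect of over 25% in size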
#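 20 mM phosphate pH 7.0 + 0.01% (detergent screen) or 0.0001% Triton X-100; 5.3 nM AmpC reagent; cpd preinc 15 min RT; nitrocefin (800 uM stock) to start; A480 q20 s × 4 min; Activity was normalised to no-enzyme and no-compound control wells.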
# Pf growth 48h – Primary qHTS for delayed death inhibitors of the malarial parasite plastid, 48 hour incubation; Potency, µM (titrated, usually from 28.7 µM), for inactives: at the highest dose activity change, negative = inhibition, most hits filed as inhibitors; 310,000 tested, 5.9% active; P. falciparum luciferase growth in erythrocytes, 48 h
#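 Cell-based growth assay: transgenic P. falciparum expressing firefly luciferase, cultured in red cells within RPMI 1640 containing 0.5% w/v Albumax, 24 mM bicarbonate and gentamycin. A drop in luciferase activity indicates inhibition.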
# Pf growth 96h – Primary qHTS for delayed death inhibitors of the malarial parasite plastid, 96 hour incubation. P. falciparum luciferase reporter growth, 96 h. Potency, µM (top dose mostly 28.7 µM), for the others: at the highest dose activity change, negative = inhibition, hits mostly inhibitors. 320,000 tested, 6.9% active
#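 Two parasite generations (96 h, 37 C, 5% CO2) of compound exposure in infected erythrocytes (0.05% parasitemia, 2% hematocrit). Luciferase-reporter P. falciparum; decreased luminescence indicates inhibited growth, aimed at apicoplast-acting delayed death.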
# AMA1 RON2 block – qHTS for Inhibitors of AMA1-RON; Towards Development of Antimalarial Drug Lead: Primary Screen | 360,000 tested, 0.2% active | Potency, µM (top dose mostly 58.2 µM), without a hit: top-dose activity change, negative = inhibition, most hits filed as inhibitors | AlphaScreen AMA1-biotinylated RON2 peptide binding | AID 720542, 2013 | Plasmodium falciparum AMA1 (3D7) - RON2 peptide interaction;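 also: 0% = vehicle wells and -100% = peptide control; nearly all actives have a fitted effect of over 45% in size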
#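 AMA1 (3D7) with his tag at 25 nM final met compounds first, then biotinylated RON2 peptide at 25 nM; detection used donor plus acceptor beads, 10 µg/mL apiece, read by AlphaScreen after 30 min at room temperature.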
# * marks the source's active call; other numbers are inactive results; u = inconclusive; x = no result shown; [ ] = dose if it differs, or a comment. This is a sample that favours compounds with a hit; in the whole collection about 11% have one here. Calls follow the shape of the dose curve; as a rule, active = well fitted curve in the direction sought with a large enough effect; inconclusive = small, poorly fitted or top-dose-only effect, or another doubt; inactive = no such curve, though single readings can be large; an effect the other way counts as inactive or inconclusive. Unless noted, % is scaled to controls: 0 for no effect and ±100 for the full control effect; potency is read from the fitted curve at half-maximal effect.
SMILES,HCV inhibitor,AmpC no deterg,AmpC detergent,Pf growth 48h,Pf growth 96h,AMA1 RON2 block
O=C(N/N=C/c1cc([N+](=O)[O-])ccc1O)c1cccc(NC(=O)c2cccc(Cl)c2)c1,23.5%,-25.9%,-9.2%,2.33µM*,2.0%,2.8%
O=C1NC(c2ccccc2Cl)Nc2ccccc21 (centres undefined),-11.6%,-6.2%,u,10.0%,3.1%[5.75 µM],-1.1%
COc1ccc(CNCCc2c(C)[nH]c3ccc(OC(F)(F)F)cc23)c(OC)c1,17.8µM*,33.1%,-4.2%,5.22µM*,u,u
CCN1CCN(C(=O)CSc2cc(=O)n(CC)c3ccccc23)CC1,u,-10.4%,4.1%,x,u,4.1%
O=C(Nc1cccc(C(F)(F)F)c1)c1cc(CN2CCOCC2)on1,x,x,-3.1%,x,x,x
CCOC(=O)c1c(/N=C/N(C)C)sc(C)c1C,1.9%,-2.7%,u,-17.7%,2.5%,-10.2%
CSCCC(NC(=O)c1cc(C)oc1C)C(=O)O (centres undefined),8.1%,-4.9%,-1.6%,2.3%,x,10.7%
COc1ccc(CC(=O)NCc2ccccn2)cc1OC,16.9%,-15.4%,u,10.4µM*,4.65µM*,122.8%
CNCC/C=C1/c2ccccc2CSc2ccccc21,10µM*,13.2%,-7.2%,u,u,1.0%
CCOC(=O)c1nnn(-c2nonc2N)c1COc1ccc(F)cc1,13.2%,-11.1%,-14.9%,x,x,-8.0%
CCn1c(SCC(=O)NCc2ccco2)nc2ccccc2c1=O,-7.3%,-31.1%,0.5%,-7.3%,7.0%,-1.5%
Cc1cc(C)c(C(=O)Nc2ccccc2)c(SCC(=O)Nc2ccc(Br)cc2C)n1,x,x,0.4%,x,x,x
CC(C)(C)c1csc(N/N=C/c2cccnc2)n1,u,23.7%,u,13.1µM*,u,-6.0%
COC(=O)[C@@]12CCCCN1[C@H](c1ccc(-c3ccc(F)cc3)c(OC)c1)[C@@H]1C(=O)N(C)C(=O)[C@@H]12,u,225.2%,1.5%,13.1µM*,11.7µM*,-2.2%
CC(Oc1ccccc1)C(=O)Nc1ccccc1C(=O)OCc1cc(=O)n2nc(C3CC3)sc2n1 (centres undefined),x,x,2.3%,x,x,x
COc1ccc(-c2nnc(SCC(=O)NC3CCCC3)nc2-c2ccc(OC)c(OC)c2)cc1OC,x,x,5.7%,x,x,x
COC(=O)c1c(NC(=O)Cc2ccccc2)sc2c1CC(C)(C)NC2(C)C,-27.7%,2.9%,u,u,u,-4.5%
Cc1cc(C)n(C(=O)CNC(=O)c2cccc(Cl)c2)n1,0.1%,-7.6%,-17.3%,1.5%,-17.9%,0.7%
Cc1cccc(NC(=S)N(C)Cc2cn(C)c3ccccc23)c1,-25.4%,-27.0%,u,-21.3%,29.7%,-9.2%
COc1cccc2cc(C(=O)NCCc3ccccc3)oc12,3.9%,123.2%,5.2%,8.28µM*,32.3%,10.2%
Cc1ccc(NS(=O)(=O)c2ccc3c(c2)NC(=O)CCS3)c(Br)c1,u,-8.3%,-0.8%,6.57µM*,u,3.6%
CC(C)C(NS(=O)(=O)c1c(Cl)cccc1Cl)C(=O)OCC(=O)c1c[nH]c2ccccc12 (centres undefined),u,-28.7%,-6.9%,4.15µM*,4.65µM*,-3.2%
O=C1N=C(N2CCOCC2)S/C1=C/c1cccs1,-16.9%,-16.1%,u,-25.7%,11.7µM*,15.4%
COc1ccc(-c2cc3cc(OC)c(OC)cc3c(C)n2)cc1C,-26.4%,205.4%,0.0%,u,10.4µM*,25.1%
Cc1[nH]c2ccccc2c1C(=O)C(C)OC(=O)c1ccc(NC(=O)CC#N)cc1 (centres undefined),-26.2%,-28.9%,13.6%,3.7µM*,3.29µM*,-10.2%
SMILES,HCV inhibitor,AmpC no deterg,AmpC detergent,Pf growth 48h,Pf growth 96h,AMA1 RON2 block
CC(=O)Nc1ccc(OCC(=O)c2cc(C)ccc2C)cc1,-12.3%,-1.0%,-1.8%,x,9.28µM*,-12.9%
CCOC(=O)c1c(NC(=O)CSc2nc3ccc(OC)cc3[nH]2)sc2c1CC(C)(C)NC2(C)C,u,48.1%,-8.4%,u,5.86µM*,-6.4%
COc1ccccc1NC(=O)c1ccc(C(=O)c2ccccc2)o1,u,-11.1%,-7.1%,u,-25.6%,-7.5%
Cc1ccc(S(=O)(=O)N2CCC(C(=O)N3CCC[C@H]3C(=O)NCc3ccco3)CC2)cc1,-4.3%,4.8%,-17.6%,11.7µM*,13.1µM*,-0.2%
COc1ccccc1NC(=O)COc1ccc(Br)cc1CNCCCN1CCOCC1,u,-3.6%[2.29 µM],u,u,1.5%,-1.3%
COc1ccc(-n2c(=O)c3ccccc3n(Cc3cccc(C)c3)c2=O)cc1,x,x,16.6%,x,x,x
Cc1cccc(N2CCN(C(=O)CN3C(=O)COc4ccc(S(=O)(=O)N5CCC(C)CC5)cc43)CC2)c1C,x,x,-3.0%,x,x,x
COc1ccc(C(=O)OCc2ccccc2F)cc1S(=O)(=O)N1CCCC1,u,36.4%,-13.3%,9.28µM*,13.1µM*,-5.3%[11.6 µM]
CCCNC(=O)/C=C/c1ccc(S(=O)(=O)Nc2ccccc2OC)cc1,u,-29.9%,-15.2%,-23.6%,9.28µM*,-2.2%
COc1ccc(-c2cc(C)nc3c(-c4ccccc4)cnn23)cc1,11.2µM*,-9.1%,1.5%,12.8%,19.0%,13.9%
CC1CCN(C(=O)c2[nH]cnc2C(=O)N[C@@H](C)C(=O)OCc2ccccc2)CC1,3.55µM*,51.2%,-4.1%,50.5%,25.5%,-2.0%
COc1ccc(NC(=O)CN2CCC(C)CC2)cc1,-0.9%,-10.4%,-15.1%,30.7%,x,1.1%
CCCC(=O)Nc1nnc(S(=O)(=O)N(C)Cc2ccc(Cl)cc2)s1,x,x,6.7%,x,x,x
Cc1c(C)c2c(OCC(=O)NCc3cccnc3)cc3c(c2oc1=O)CCC(C)(C)O3,-2.3%,-10.6%,-15.6%,-7.5%,u,10.0%
O=C(CC(=O)Nc1ccccn1)Nc1ccccn1,7.7%,0.7%,-10.2%,144.2%,9.28µM*,3.5%
